# Dicer inh: inhibitors of human Dicer processing of pre-microRNA | Q9UPY3 | cat-ELCCA pre-miR-21 Dicer processing, chemiluminescence; hits give high values | z-score at 25 µM | hit rate 6% among 47,000 | AID 1347074; in the data active means z-score above about 3, passing the limit was not always enough;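 further: higher signal means more uncleaved substrate so more Dicer inhibition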
# Target sequence (Q9UPY3 whole entry, looked up): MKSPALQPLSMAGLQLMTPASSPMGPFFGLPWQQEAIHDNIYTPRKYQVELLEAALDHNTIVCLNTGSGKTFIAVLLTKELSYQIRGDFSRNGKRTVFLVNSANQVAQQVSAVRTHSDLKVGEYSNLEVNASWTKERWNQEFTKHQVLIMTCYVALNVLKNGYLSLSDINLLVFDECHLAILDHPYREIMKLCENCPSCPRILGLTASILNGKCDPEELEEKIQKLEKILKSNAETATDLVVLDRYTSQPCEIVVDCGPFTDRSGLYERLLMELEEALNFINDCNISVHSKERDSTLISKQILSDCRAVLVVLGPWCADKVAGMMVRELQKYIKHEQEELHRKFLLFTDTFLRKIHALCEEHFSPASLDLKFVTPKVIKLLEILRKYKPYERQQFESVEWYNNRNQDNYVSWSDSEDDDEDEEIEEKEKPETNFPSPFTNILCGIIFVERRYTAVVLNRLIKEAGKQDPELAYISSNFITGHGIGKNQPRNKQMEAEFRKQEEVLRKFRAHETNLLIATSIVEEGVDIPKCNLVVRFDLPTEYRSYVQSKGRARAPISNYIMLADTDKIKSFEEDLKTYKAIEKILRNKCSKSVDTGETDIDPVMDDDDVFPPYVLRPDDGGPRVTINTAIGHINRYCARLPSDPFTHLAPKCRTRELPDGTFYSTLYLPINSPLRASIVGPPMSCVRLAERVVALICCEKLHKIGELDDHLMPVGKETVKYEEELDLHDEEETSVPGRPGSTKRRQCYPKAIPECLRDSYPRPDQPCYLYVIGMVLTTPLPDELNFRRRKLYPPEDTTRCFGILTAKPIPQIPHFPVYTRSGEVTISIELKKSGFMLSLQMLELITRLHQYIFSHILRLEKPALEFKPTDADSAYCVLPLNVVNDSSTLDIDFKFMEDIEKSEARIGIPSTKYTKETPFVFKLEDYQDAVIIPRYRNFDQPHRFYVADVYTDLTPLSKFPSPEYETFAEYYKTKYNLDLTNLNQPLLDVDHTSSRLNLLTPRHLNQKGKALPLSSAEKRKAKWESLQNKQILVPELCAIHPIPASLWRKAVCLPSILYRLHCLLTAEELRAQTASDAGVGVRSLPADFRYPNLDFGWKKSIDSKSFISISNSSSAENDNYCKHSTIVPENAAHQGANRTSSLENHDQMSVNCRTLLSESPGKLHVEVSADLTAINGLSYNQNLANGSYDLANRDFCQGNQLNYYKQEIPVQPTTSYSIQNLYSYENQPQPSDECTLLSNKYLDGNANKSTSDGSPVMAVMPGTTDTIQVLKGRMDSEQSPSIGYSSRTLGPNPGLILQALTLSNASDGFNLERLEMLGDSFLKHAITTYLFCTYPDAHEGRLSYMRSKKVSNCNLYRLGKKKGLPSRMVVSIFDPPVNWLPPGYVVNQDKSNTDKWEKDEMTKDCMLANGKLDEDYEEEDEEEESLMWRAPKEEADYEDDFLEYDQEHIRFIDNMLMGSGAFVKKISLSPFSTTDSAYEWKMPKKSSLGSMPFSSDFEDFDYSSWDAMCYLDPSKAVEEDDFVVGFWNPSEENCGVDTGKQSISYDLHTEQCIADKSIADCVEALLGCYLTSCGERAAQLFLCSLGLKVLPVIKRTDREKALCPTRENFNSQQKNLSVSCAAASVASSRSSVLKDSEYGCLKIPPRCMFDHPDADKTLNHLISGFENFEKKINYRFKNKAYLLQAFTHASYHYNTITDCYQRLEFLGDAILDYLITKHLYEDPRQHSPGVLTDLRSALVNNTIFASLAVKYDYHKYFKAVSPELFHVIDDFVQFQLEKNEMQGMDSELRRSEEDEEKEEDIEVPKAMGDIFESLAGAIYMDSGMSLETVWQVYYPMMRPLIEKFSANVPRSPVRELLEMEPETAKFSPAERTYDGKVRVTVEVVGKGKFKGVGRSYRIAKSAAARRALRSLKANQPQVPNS
# Hits are given with their value; – = inactive. This excerpt belongs to a sample that is enriched for hits.
SMILES,Dicer inh
Cc1c(-c2ccc(-c3ccccc3F)cc2)nc2ccc(F)cc2c1C(=O)O,–
Nc1nc2c(nc(N3CCN(c4ccccc4)CC3)n2[C@H]2O[C@@H](CO)[C@H](O)[C@@H]2O)c(=O)[nH]1,–
CCCCn1c(NCc2ccccn2)nc2ccccc21,–
c1ccc(-c2c(-c3ccccc3)n(Cc3ccco3)c3ncnc(NCc4ccco4)c23)cc1,–
Cc1ccccc1N1OC2C(=O)N(C)C(=O)C2C1c1cccs1 (centres undefined),–
O=S(=O)(CS(=O)(=O)NCCc1ccc(Cl)cc1)NCCc1ccc(Cl)cc1,–
COC(=O)c1ccc(S(=O)(=O)NCc2ccc(N3CCN(C)CC3)cc2)o1,–
Clc1ccccc1-c1ccc(-c2nn3c(-c4ccco4)nnc3s2)o1,–
Cc1ccc([N+](=O)[O-])cc1S(=O)(=O)O/N=C(\N)CS(=O)(=O)c1ccccc1,–
O=C(NCc1cccs1)c1cc2n(n1)C(C(F)(F)F)CC(c1ccc(Cl)cc1)N2 (centres undefined),–
O=C1C2=C(c3ccccc3)c3cc(Cl)ccc3C2Sc2ccccc21 (centres undefined),–
Cc1onc(-c2c(Cl)cccc2Cl)c1C(=O)n1ccc(-c2cccs2)n1,–
Cc1ccc(S(=O)(=O)N2CCN(S(=O)(=O)c3ccccc3)C2c2ccc(N(C)C)cc2)cc1 (centres undefined),–
Fc1ccc(CSc2nc3ncc(Br)cc3[nH]2)c(Cl)c1,–
CCOC(=O)c1cnc2n(c1=O)CCS2,3.2
CN(C)CCN1C(=O)C(=O)/C(=C(/O)c2ccccc2)C1c1ccc(Br)cc1 (centres undefined),–
Cc1cc(C)cc(Oc2coc3cc(OC(C)C(=O)OCC(C)C)ccc3c2=O)c1 (centres undefined),3.6
CCCCNC(=O)N(C)c1nncnc1C(=O)NC,–
COc1ccc2c(c1)NC(c1ccc(F)cc1)c1cccn1-2 (centres undefined),–
ON/C=N/c1nc2c(s1)CCc1ccccc1-2,–
O=S(=O)(c1ccccc1)N1CCSC1c1ccc(Cl)cc1 (centres undefined),–
CC1=N/C(=C/c2ccc(C)c(C)c2)C(=O)O1,–
CC(C)(C)NC(=S)N/N=C/c1ccccc1O,–
CCOC(=O)c1c(NC(=O)CCC(=O)O)sc2c1CCCCC2,–
NC(=O)c1c(NC(=O)c2ccc(Cl)cc2)sc2c1CCCC2,–
SMILES,Dicer inh
CCOC(=O)c1c(NC(=O)Nc2sc(C)c(-c3ccccc3)c2C(=O)OCC)sc(C)c1-c1ccccc1,–
O=C(CN1CCCCC1)N1c2ccccc2Sc2ccccc21,–
CCCCN1C(=O)C2(/C(=C(/O)c3ccc(F)cc3)C(=O)C(=O)N2CCCN(C)C)c2ccccc21 (centres undefined),–
O=C(O/N=C/c1ccc2c(c1)OCO2)C1c2ccccc2Oc2ccccc21,–
CCCCCn1c(SCC(=O)Nc2ccc(Cl)cc2)n[nH]c1=O,–
CCc1cc(C(=O)c2ccc(OC)cc2)c(NC(=O)c2ccc(OC)cc2)s1,–
O=c1oc2c(-c3cccc(F)c3)cc(O)cc2s1,5
O=C(CSC1=NCCc2ccccc21)c1ccc(Cl)cc1,–
Cc1cccc(/C=C/c2nn3c(-c4ccco4)nnc3s2)c1,3.4
COc1ccccc1OCCn1cc(C(=O)O)c2ccccc21,–
Cc1ccc(-c2nc(NC(=O)COc3ccc(Cl)cc3Cl)sc2C)cc1Cl,–
O=c1[nH]c2ccccc2c(=O)n1CCNc1cccc(Cl)c1,–
COc1ccc(O)c(C2=NN3C(C2)c2cccc(OC)c2OC3c2cccc(F)c2)c1 (centres undefined),–
CCOC(=O)C1=C(C)NC2=C(C(=O)c3ccccc32)C1c1ccccc1 (centres undefined),–
COc1ccc(Br)cc1C1NC(=O)c2ccccc2N1 (centres undefined),–
CN(/N=C/c1ncc(C(F)(F)F)cc1Cl)C(=O)c1ccccc1Cl,–
COC(=O)[C@H]1O[C@@H](OC(C)=O)[C@H](OC(C)=O)[C@@H](OC(C)=O)[C@@H]1OC(C)=O,–
O=C(Nc1ccc2c(c1)OCCO2)c1cc2ccccc2o1,–
CC(=NCc1cccc(CN=C(C)c2ccccc2O)c1)c1ccccc1O,–
O=C(Nc1ccc(OC(F)(F)F)cc1)c1c(-c2ccccc2)nnc2ccccc12,29
Cc1ccc(-c2cc(Cc3cccn3-c3ccc(Cl)cc3)c(=O)[nH]n2)cc1,3.8
O=C1CC(c2cccc(Cl)c2)Cc2nc(N3CCc4ccccc4C3)ncc21 (centres undefined),–
COC(=O)c1cccc([N+](=O)[O-])c1-c1c(C(=O)OC)cccc1[N+](=O)[O-],–
CCOC(=O)C1=C(C)NC2=C(C(=O)CC(c3ccccc3)C2)C1c1cccc(O)c1 (centres undefined),–
N#Cc1c(C(F)(F)F)nn(-c2ccccc2)c1N,–
SMILES,Dicer inh
CC1=C(C(N)=O)C(c2ccc(O)cc2)n2ncnc2N1 (centres undefined),–
CCOC(=O)CNC(=O)COc1ccccc1,–
COc1ccc(C(=O)CSc2n[nH]c(-c3ccco3)n2)cc1C,5.6
O=C(Nc1ccc(Cl)cc1)C1CC(=O)N(Cc2ccc(F)cc2)C1 (centres undefined),–
CCOc1cccc(=O)c2c(C)n(-c3ccc4c(c3)OCO4)c(C)c12,–
S=C(NCC1CC1)N/N=C/c1ccccc1Cl,–
CCOc1cc(-c2ccc(OC)cc2)cc(=O)c2c(C)oc(C)c12,–
OCCNc1ccc2ccccc2n1,–
C=CCN1C(=O)C(=O)/C(=C(\O)c2ccc(Br)cc2)C1c1ccc(OC)cc1 (centres undefined),–
Cc1oc(C(=O)NC(=O)Nc2cccc(C(F)(F)F)c2)nc1-c1ccccc1,–
O=C(c1ccc(Cl)cc1)n1c(=O)oc2ccccc21,–
Cc1onc(-c2ccccc2)c1C(=O)NC1CCCCC1NC(=O)c1c(-c2ccccc2)noc1C (centres undefined),–
O=C(Cn1c(C(=O)c2ccccc2)nc2ccccc21)c1ccccc1,–
Oc1ccccc1C=Nc1n[nH]c2ccccc12,3.5
O=C1c2cccc3c(N4CCOCC4)ccc(c23)C(=O)N1c1ccccc1,–
Cc1ccc(-c2csc(NC3OC(=O)c4ccccc43)n2)cc1C (centres undefined),–
O=C(Nc1cccc(NC(=O)N2CCOCC2)c1F)N1CCOCC1,–
Cc1ccc2oc(-c3ccccc3)c(O)c(=O)c2c1,–
Cc1ccccc1N/C=C(\C#N)C(=O)c1cc(-c2ccc(Cl)cc2)oc1C,–
O=C1/C(=C/c2cn(-c3ccccc3)nc2-c2ccccc2)CCc2ccccc21,–
Cc1cc2n(n1)C(c1ccc(N3CCCC3)cc1)Nc1ccccc1-2 (centres undefined),4.5
O=[N+]([O-])c1cnc(N2CCOCC2)c(C(F)(F)F)c1,–
COC(=O)Cn1cnc(=O)c(C#N)c1C,3.4
CCN(CC)CCn1c(NCc2ccccn2)nc2ccccc21,–
CC(=O)C1C(=O)CC(c2ccc(Cl)cc2)CC1=O (centres undefined),–
SMILES,Dicer inh
COc1cccc(C2Sc3ccccc3NC3=C2C(=O)c2ccccc23)c1OC (centres undefined),3.6
CCNC(=O)N(C)c1nncnc1C(=O)NC,4.49
S=c1[nH]nc2nc(-c3ccccc3)c(-c3ccccc3)nn12,–
COc1ccc2c(=O)cc(-c3ccccc3)oc2c1,–
N#C/C=C/c1cn(Cc2ccccc2)c2ccc([N+](=O)[O-])cc12,–
CC(C)CNC1CC(=O)N(c2ccc(C(C)C)cc2)C1=O (centres undefined),–
COc1ccc(C2CC(=O)C3=C(C2)NC(C)=C(C#N)C3c2cccc(OC)c2OC)cc1 (centres undefined),–
Fc1ccccc1CN1CCN(C2CCCCC2)CC1,4.1
CCOC(=O)c1cc(C)ccc1NC(=O)c1cc(C)ccc1[N+](=O)[O-],–
COC(=O)C1=C(C)NC2=C(C(=O)CCC2)C1c1ccccn1 (centres undefined),3.3

# From PubChem
